From PubChem
Vif inh: blocks HIV Vif function. HEK293T cells, Vif self-association by quenched fluorescence, imaging, 24 h. inhibition, % at 7.49 µM. 340,000 tested, 0.35% active. AID 602346; in the data active = inhibition above about 50%, passing the limit was not always enough
N-glyco inh: N-linked glycosylation inhibition. D54 ERlucT glycosylation luciferase reporter, 24 h; percent of 100 nM tunicamycin response. reporter increase, % at 12.5 µM. 360,000 tested, 0.23% active. AID 588692;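 active = mean luciferase reporter signal, scaled so untreated is 0 and the glycosylation-blocking control 100, at or above a set limit in every replicate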;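 also: luciferase carries N-glycosylation sites so blocking glycosylation raises the light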
ARNT-TACC3 inh: disruptors of human ARNT/TACC3 interaction | 390,000 tested, 0.66% active | AlphaScreen His-ARNT PAS-B/GST-TACC3 binding, luminescence; TACC3 fragment carries E629A point mutation | inhibition, % at 9.99 µM;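 active = mean inhibition of replicates at least 50% and at least half of replicates each reaching 50%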
aDG glyco up: alpha-DG glycosylation activation; 360,000 tested, 0.22% active; activation, % at 10 µM; Pro5-aDG cells, alpha-DG glycosylation AlphaScreen (IIH6); 0% Pro5, 100% B10-LARGE cell signal;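 active = activation of at least 8% versus controls, or a plate z-score of at least 8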;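 also: Pro5 are CHO cells carrying HIG-tagged alpha-DG that lacks glycosylation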
H9c2 protect: protects H9c2 cardiomyocytes from peroxide injury | protection from H2O2 cell death, % at 20 µM | H2O2 injury protection, ATPLite, 2 h | 360,000 tested, 0.63% active;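 active = compounds giving at least 50% protection of heart cells from peroxide-induced death in the single-dose screen, raw or plate-pattern-corrected value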
Each line names hits and unclear results; the compound was inactive in the other large screens. Shown are actives, neighbours in structure and some others; about 1.7% of the full set was active somewhere.

O=C(CSc1ccccn1)N1CCN(c2ccccc2)CC1	none
Fc1ccc(-c2nc3c4ccccc4ccn3c2CC2CCCCC2)cc1	none (no result: Vif inh, ARNT-TACC3 inh)
O=S(=O)(Cc1ccccc1)N1CCCCN2[C@H](CO)[C@H](c3ccc(-c4ccccc4)cc3)[C@H]2C1	none (no result: Vif inh, N-glyco inh, aDG glyco up, H9c2 protect)
Cc1[nH]n(-c2ccccc2)c(=O)c1/C=N/NC(=O)c1ccc(O)cc1O	ARNT-TACC3 inh 71
O=C1NC[C@H](Cc2ccccc2)N(C[C@@H]2CCCN2C[C@H](Cc2ccc(O)cc2)N2C[C@H](Cc3ccc(O)cc3)N(CCc3ccccc3)C(=O)C2=O)C1=O	none (no result: Vif inh, N-glyco inh, ARNT-TACC3 inh, H9c2 protect)
CN(C)CCCNC(=O)C[C@H]1CC[C@H]2[C@@H](COc3ccc(NC(=O)NC4CCCC4)cc3C(=O)N2C)O1	none (no result: Vif inh, N-glyco inh, aDG glyco up, H9c2 protect)
COc1cc2c(cc1OC)C(c1ccccc1)N(C(=O)c1ccccc1F)CC2 (stereo not given)	N-glyco inh 37
COc1ccccc1C(=O)COC(=O)C1(C)CC1(Cl)Cl (stereo not given)	Vif inh 71.0
Cc1[nH]c2ccccc2c1/C=N/NC(=O)c1cc(-c2cccs2)[nH]n1	H9c2 protect 51 (no result: ARNT-TACC3 inh)
CCOC(=O)c1c(N)sc(C(=O)N2CCCC2)c1C	none (no result: Vif inh, ARNT-TACC3 inh)
CCC(=O)Nc1nc(C)c(-c2csc(Nc3cccc(C(=O)O)c3)n2)s1	none
Cc1nnc(NC(=O)c2ccc(S(=O)(=O)N3CCCCC3C)cc2)o1 (stereo not given)	ARNT-TACC3 inh 51.2
COc1cccc(/C=N/NC(=O)CSCC(=O)Nc2ccccc2)c1O	H9c2 protect 55 (no result: Vif inh)
CCCN1[C@@H]2c3cccc(=O)n3C[C@@H]2[C@@H](CO)[C@@H]1C(=O)NC1Cc2ccccc2C1	none (no result: Vif inh, N-glyco inh, aDG glyco up, H9c2 protect)
COc1ccc(-c2nc3c(c(SCC(=O)Nc4cccc(O)c4)n2)Cc2c(CO)cnc(C)c2O3)cc1	H9c2 protect 66
c1ccc(-c2csc(Nc3ncccn3)n2)cc1	none
CCC(=O)N1[C@@H]2c3ccc(-c4ccc(F)cc4)c(=O)n3C[C@@H]2[C@@H](CO)[C@@H]1C(=O)N(C)C	none (no result: Vif inh, N-glyco inh, aDG glyco up, H9c2 protect)
COc1ccc(/C=C/C(=O)c2ccccc2O)cc1CN1CCOCC1	H9c2 protect 83.5
CC1(OC(=O)CCc2ccccc2)C(=O)C=C2C=C3CCCN3C=C2C1=O (stereo not given)	none
CN(C(=O)CSc1nc2c(c(=O)[nH]1)CCCC2)C1CCCCC1	Vif inh inconclusive, H9c2 protect 63
O=C(N/N=C/C=C/c1ccccc1[N+](=O)[O-])c1cccs1	none
Cc1ccc(CNC(=O)c2ccc3c(=O)c(O)c(-c4ccc(C)cc4)[nH]c3c2)cc1	H9c2 protect 59
C[C@@H]1CN([C@@H](C)CO)C(=O)c2cc(C#CC3CCCCC3)cnc2O[C@@H]1CN(C)C(=O)NC1CCCC1	none (no result: Vif inh, N-glyco inh, aDG glyco up, H9c2 protect)
COCC#Cc1ccc2c(c1)O[C@@H](CN(C)Cc1ccncc1)[C@H](C)CN([C@H](C)CO)S2(=O)=O	none (no result: Vif inh, N-glyco inh, aDG glyco up, H9c2 protect)
Cc1noc(C)c1S(=O)(=O)N(C)C[C@@H]1Oc2ccc(NC(=O)Cc3cn(C)c4ccccc34)cc2CC(=O)N([C@@H](C)CO)C[C@H]1C	none (no result: Vif inh, N-glyco inh, aDG glyco up, H9c2 protect)
O=C(N/N=C/c1ccc(-c2cccc([N+](=O)[O-])c2)o1)c1ccc([N+](=O)[O-])cc1	H9c2 protect 71.9
O=C(O)c1ccccc1-c1ccccc1C(=O)Nc1ccc2c(c1)[nH]c(=O)c1ccccc12	ARNT-TACC3 inh 47
CCOC(=O)/C(=C/c1c(C)n(C)c2ccc([N+](=O)[O-])cc12)C(C)=O	N-glyco inh 44.3
COc1ccc(S(=O)(=O)N2CCOCC2)cc1NC(=O)COC(=O)c1ccc([N+](=O)[O-])s1	Vif inh inconclusive, ARNT-TACC3 inh 30.1
O=C(Nc1nnc(C2CC2)o1)c1ccc(S(=O)(=O)N2CCCc3ccccc32)cc1	ARNT-TACC3 inh 47.9
O=C(Nc1ccc2c(c1)[C@@H]1C[C@H](CC(=O)N3CCc4ccccc4C3)O[C@H](CO)[C@@H]1O2)c1ccc2c(c1)OCO2	ARNT-TACC3 inh 48 (no result: Vif inh, N-glyco inh, aDG glyco up, H9c2 protect)
CCOC(=O)c1csc(NC(=O)c2ccc(S(=O)(=O)N(C)C)cc2)n1	none
COc1ccc(CN(C)c2ncnc3sccc23)c(OC)c1OC	N-glyco inh 30.3
CCOC(=O)c1c(N)sc(C(=O)N2CCCCC2)c1C	ARNT-TACC3 inh 47
Cc1ccc2nc(C)c(Cl)c(=O)n2c1	none
CCOC(=O)N/N=C\c1ccc([N+](=O)[O-])o1	none
Cc1noc(C)c1S(=O)(=O)Nc1cccc2c1O[C@H](CN(C)S(=O)(=O)c1ccc(Cl)cc1)[C@H](C)CN([C@H](C)CO)C2=O	none (no result: Vif inh, N-glyco inh, aDG glyco up, H9c2 protect)
O=C(C[C@@H]1CC[C@H]2[C@@H](COC[C@@H](O)CN2S(=O)(=O)c2ccc(F)cc2)O1)N[C@H]1CCN(Cc2ccccc2)C1	none (no result: Vif inh, N-glyco inh, aDG glyco up, H9c2 protect)
O=C(O)CCCN1C(=O)/C(=C\c2ccc(-c3nc4ccccc4s3)o2)SC1=S	none
Oc1c(Cl)cc(Cl)cc1C=Nc1ccc(N2CCOCC2)cc1	H9c2 protect 65.3
COc1cc(/C=N/NC(=O)CCn2c3ccccc3c3ccccc32)ccc1O	none
COc1ccc([C@H]2CC(=O)C=C(c3c(OC)cccc3OC)C2)cc1	N-glyco inh 29 (no result: Vif inh)
C[C@@H]1CN([C@@H](C)CO)C(=O)c2cccc(NC(=O)c3ccncc3)c2O[C@H]1CN(C)Cc1ccc(-c2ccccc2)cc1	none (no result: Vif inh, N-glyco inh, aDG glyco up, H9c2 protect)
Cc1cc2c(N=O)c(NO)ccc2[nH]1	Vif inh 54, ARNT-TACC3 inh 80, H9c2 protect 57
O=C(/C=C/c1ccccc1)c1ccc2c(c1)OCO2	none
CC(NC(=O)c1ccccc1NC(=O)c1ccccc1)C(=O)N1CCOCC1 (stereo not given)	none
COc1ccc(C=NNc2ccc([N+](=O)[O-])cn2)cc1	none
C[C@@H]1CN([C@@H](C)CO)C(=O)c2cc(NC(=O)CCCN(C)C)ccc2O[C@H]1CN(C)C(=O)Nc1ccc(F)cc1	none (no result: Vif inh, N-glyco inh, aDG glyco up, H9c2 protect)
CCOC(=O)c1cnc2c(C)cc(C)cc2c1NCCCN1CCOCC1	N-glyco inh 29
COc1cccc(NC(=O)CSc2nn3c(=O)c(C)nnc3s2)c1	ARNT-TACC3 inh 67
Cc1ccc(/C=N/NC(=O)c2c(-c3ccccc3)noc2C)c(O)c1	ARNT-TACC3 inh 47, H9c2 protect 54
Cc1noc(C)c1S(=O)(=O)Nc1ccc2c(c1)C(=O)N([C@H](C)CO)C[C@@H](C)[C@@H](CN(C)Cc1ccncc1)OCCCC[C@H](C)O2	none (no result: Vif inh, N-glyco inh, aDG glyco up, H9c2 protect)
O=C(NCC[C@H]1CC[C@@H](NS(=O)(=O)c2ccc(F)cc2)[C@H](CO)O1)Nc1ccc(F)cc1	none (no result: Vif inh, N-glyco inh, aDG glyco up, H9c2 protect)
O=S1(=O)Nc2c(ccc3cccnc23)-c2ccccc21	ARNT-TACC3 inh 69
Cc1ccc(O)c(CNCCNCc2cc(C)ccc2O)c1	H9c2 protect 64.8
COCc1nnc(NC(=O)c2ccc(S(=O)(=O)N3CCCc4ccccc43)cc2)o1	none (no result: ARNT-TACC3 inh)
